Compound activity as filed in PubChem BioAssay.
The sample as a whole holds a higher share of hits than the screen did.
VACV E9 pol inh: inhibitors of vaccinia virus processive DNA synthesis (E9 polymerase); 46,000 tested, 0.94% active; AID 493162; in vitro processive DNA synthesis, absorbance read-out; stronger effect = lower value; normalized absorbance, % (no concentration beside the values); in the data active means normalized absorbance mostly below about 85%, no sharp cut-off; inactive means mostly above about 86%
Large screens that a line does not name were inactive; ! = not confirmed by another sample.

O=C(O)CCCSc1ccc(Cl)cc1	none
CCc1c(C)nc2ccc(OC)cc2c1Cl	none
CN(C(=O)c1ccc2c(=O)n3c(nc2c1)CCCCC3)C1CCCCC1	VACV E9 pol inh 67
COc1ccc2nc(Nc3ccccc3)sc2c1	none
Oc1c(C(c2cccs2)N2CCOCC2)sc2ncnn12 (stereo unspecified)	none
COc1ccc2nc(-c3ccccc3)cc(C(=O)O)c2c1	none
CCCCN1CN=C(Nc2nc(C)c3ccccc3n2)NC1	none
CCn1c2c(c3cc(Br)ccc31)CCCC2=O	none
CCSc1nnc(-c2c[nH]c3ccccc23)n1-c1cccc(OC)c1	none
O=C(O)CCNc1ccccc1C(=O)O	none
CCOC(=O)c1c(NC(=O)CCN2CCOCC2)sc(C)c1-c1ccccc1	none
CC1CC(C)CN(S(=O)(=O)c2ccc(-n3cccn3)cc2)C1 (stereo unspecified)	none
CCCC(C(=O)O)N1C(=O)/C(=C/c2ccccc2Cl)SC1=S (stereo unspecified)	VACV E9 pol inh 56
O=C1NC(=O)/C(=C\C=C\c2ccccc2)S1	VACV E9 pol inh 55
O=C(O)CNS(=O)(=O)/C=C/c1ccccc1	none
Cc1ccc2[nH]c(-c3ccccc3)c(CN3CCCC3)c(=O)c2c1	none
COC(=O)C(N)CS (stereo unspecified)	none
CC(CN1CCNCC1)(NS(=O)(=O)c1ccccc1)c1ccccc1 (stereo unspecified)	none
O=c1c2c3c(sc2nc(SCCO)n1-c1ccccc1)CCCC3	none
Cc1ccc(/C=C2/SC(=Nc3ccc(O)cc3)NC2=O)o1	none
OCCN(CCO)c1nc(N2CCCCC2)c2nc(N(CCO)CCO)nc(N3CCCCC3)c2n1	none
CN=C(N)NCCCC(N)C(=O)O (stereo unspecified)	none
COc1ccc2cc3cc(C(=O)NCc4ccco4)oc3nc2c1	none
COC(=O)c1cc2c(Cl)nc3ccc(C)cc3c2s1	none
N#CCOc1ccc2c(C#N)c3ccccn3c2c1	none
O=C(O)c1cnn2c(C(F)(F)F)cc(-c3ccco3)nc12	none
N=C1S/C(=C/c2ccco2)C(=O)N1c1nccs1	VACV E9 pol inh 52
CC(C(=O)O)N1C(=O)/C(=C/c2ccccc2Cl)SC1=S (stereo unspecified)	none
O=C(O)c1ccccc1NCc1ccc(Cl)cc1	VACV E9 pol inh 53
CCCC1CCC(c2ccc(C(=O)CCN(C)C)cc2)CC1 (stereo unspecified)	none
COC(=O)CC1C(=O)NCCN1C(=O)c1sc2ccccc2c1Cl (stereo unspecified)	none
CCN(CC)CCNc1nc(C)cc(C)n1	none
Cc1cccc(COn2cccc(C(=O)Nc3ccc(Cl)cc3C(F)(F)F)c2=O)c1	none
Cc1ccc(NC(=O)CC(C)CC(=O)O)cc1 (stereo unspecified)	none
O=C(c1cnc(N2CCCC2)nc1)N1CCCC1	none
Cc1nnc(N2C(=N)S/C(=C\c3ccccc3Cl)C2=O)s1	none
CCCCC1CCC(c2ccc(C(=O)O)cc2)CC1 (stereo unspecified)	VACV E9 pol inh 51
O=C(O)c1oc2ccccc2c1COc1ccccc1	VACV E9 pol inh 71.6
O=C1/C(=C/C2CCCO2)CC/C1=C\C1CCCO1 (stereo unspecified)	VACV E9 pol inh 14
Cn1c(=O)cc(OCC(=O)N2CCCC2)c2ccccc21	none
COc1ccc(CNCC2COc3ccccc3O2)cc1OC (stereo unspecified)	none
CN1C(=O)c2ccccc2Sc2ccc(C(=O)O)cc21	none
CCOC(=O)/C(C#N)=C1/C=CN(C)C=N1	none
O=C(NCCc1ccc(S(=O)(=O)N2CCCC2)cc1)c1cccc2ccccc12	none
CCN1CCN(S(=O)(=O)c2c(C)c(C)cc(C)c2C)CC1	none
CCSC1=N/C(=C\c2ccc(C(C)C)cc2)C(=O)S1	none
Cc1ccc(CCNC(=O)C2CCCN(Cc3nc(-c4ccc(Cl)cc4)oc3C)C2)cc1 (stereo unspecified)	none
c1ccc(-c2csc3nc4ccccc4n23)cc1	none
O=C(c1ccccc1)c1nnn(-c2ccccc2)c1Nc1ccccc1	none
CC1CCN(CC(O)Cn2c3ccccc3c3ccccc32)CC1 (stereo unspecified)	none
O=C(O)/C=C/c1ccc(Br)o1	VACV E9 pol inh 72
O=C(CCCC(=O)c1ccccc1)Nc1ncn[nH]1	VACV E9 pol inh 73
CCn1c(SCC(=O)NCCc2ccccc2)nnc1-c1c[nH]c2ccccc12	none
COc1ccc2c(c1)c(OC)[n+](C)c1c3cc4c(cc3ccc21)OCO4	VACV E9 pol inh 77
Nc1nonc1C(=O)NCc1ccco1	none
CC(=O)n1cc(-c2c(O)c3ccccc3oc2=O)c2ccccc21	none
Cc1cc(C)c2c(=O)n(C(=O)c3cccs3)sc2n1	none
O=C1c2cccc3cccc(c23)C(=O)N1NCCO	VACV E9 pol inh 79.7
Cc1ccc(Cn2nnc3c(=O)n(Cc4ccc(C(F)(F)F)cc4)cnc32)cc1	none
CCCCN(Cc1ccco1)C(=O)c1cc2c(=O)oc3ccc(C)cc3c2s1	none
CC1CC1C(=O)OCC(=O)c1ccc(Br)cc1 (stereo unspecified)	none
CCCc1cc(N2CCN(c3ccccc3)CC2)n2c(nc3ccccc32)c1C#N	none
N/C(=N\c1nc2ccccc2s1)NC(=O)c1cccc(Cl)c1	none
CCSC1=C(C#N)C(=O)NC(c2ccc(OC)cc2)S1 (stereo unspecified)	none
CN1C(=O)/C(=C/c2ccccc2Cl)Sc2ccc(C(=O)O)cc21	VACV E9 pol inh 46
COc1ccc2c(C)nc(/N=C(\N)NC(C)=O)nc2c1	VACV E9 pol inh 54
c1cc(N2CCOCC2)ccc1NC1=NCCS1	none
Cc1oc(-c2ccccc2)cc1C(=O)Nc1cccc(/C=C\C(=O)O)c1	none
Cc1ccc(/C=C2/SC(=O)NC2=S)o1	VACV E9 pol inh 75
CN1C(=O)/C(=C\c2ccccc2)Sc2ccc(C(=O)NC3CCCCC3)cc21	none
Cc1ccc(CSCC(=O)N2CCN(c3ccccc3)CC2)cc1	none
